Assay [1] is described as follows: qHTS assay for small molecule agonists of the p53 signaling pathway (AID 651631; calls by dose curve; note: nearly all actives have a fitted effect of over 15% in size; note: potency is the fitted concentration of half-maximal effect). The method in brief: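 Stably transfected HCT-116 cells (beta-lactamase behind p53 response elements) get compounds after a 5 h settling period; 16 h later at 37 °C, FRET substrate is loaded and fluorescence read after 2 h.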
Assay [2] is described as follows: qHTS assay for small molecules that induce genotoxicity in human embryonic kidney cells expressing luciferase-tagged ATAD5 (AID 651632). Note: nearly all actives have a fitted effect of over 15% in size. Note: potency is the fitted concentration of half-maximal effect. The method in brief: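 Luminescence read-out: after 16 hr compound exposure at 37C, ATAD5-luciferase HEK293T cells received Amplite, 30 min RT, then CCD imaging. A rise in signal marks genotoxic stress.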
A general note: In qHTS, concentration-response curves come from the screen itself.

Assay [3] is described as follows: qHTS assay for small molecule agonists of the p53 signaling pathway - cell viability (AID 651633; calls by dose curve; note: nearly all actives have a fitted effect of over 30% in size; note: potency is the fitted concentration of half-maximal effect). The essentials:
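p53RE-bla cells, seeded at 4,000 per well and rested 5 h at 37 C/5% CO2, received compounds in DMSO for 16 h at 37 C. CellTiter-Glo was then added, and luminescence was read after 30 min at room temperature to gauge cytotoxicity.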

The nature of assay [4]: qHTS assay for small molecules that induce genotoxicity in human embryonic kidney cells expressing luciferase-tagged ATAD5 - cell viability (AID 651634; calls by dose curve; note: nearly all actives have a fitted effect of over 25% in size). The essentials: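 HEK293T ATAD5-luc cells, 2,000/well; compound 15.5 hr, 37C/5% CO2; CellTiter-Fluor 30 min, 37C; fluorescence read.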
Assay [5] can be described thus: qHTS assay for small molecule disruptors of the mitochondrial membrane potential - cell viability (AID 720634; calls by dose curve;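 note: human HepG2 liver cancer cells; series mostly up to about 83 µM; nearly all actives have a fitted effect of over 20% in size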). The essentials: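 Luminescence from CellTiter-Glo (ATP content) gave viability in HepG2 cells, read in the same wells as the MMP dye assay after 1 hr compound exposure at 37 C.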
Assay [6] is described as follows: qHTS assay for small molecule disruptors of the mitochondrial membrane potential (AID 720635). Note: potency is the fitted concentration of half-maximal effect. The method in brief:
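HepG2 cells (2,000/well) attached overnight at 37C, then took compound for 1 hr at 37C, 5% CO2. Mito-MPS dye was added for 30 min; fluorescence was read at 490/535 nm (monomers) and 540/590 nm (aggregates).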

Assay [7] can be described thus: qHTS assay to test for compound auto fluorescence at 590 nm (red) in HepG2 cells (AID 720674). The method in brief:
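Rose Bengal sodium served as the red fluorophore standard. HepG2 monolayers (overnight attachment, MEM with 10% FBS) were exposed to test compounds for 1 hr at 37 C and read at Ex 540/Em 590 nm.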

Assay [8] can be described thus: qHTS assay to test for compound auto fluorescence at 535 nm (green) in HepG2 cells (AID 720675).
A short description of assay [9]: qHTS assay to test for compound auto fluorescence at 460 nm (blue) in HEK293 cells (AID 720678). The method in brief:
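Auto fluorescence in the blue band was quantified as triamterene equivalency. HEK293 cells were seeded at 2,000/well, dosed after a 4-5 hr attachment, and kept overnight at 37C before the 405/460 nm reading.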

Assay [10] is described as follows: qHTS assay to test for compound auto fluorescence at 590 nm (red) in HEK293 cells (AID 720679). The method in brief: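 Autofluorescence equivalency to Rose Bengal sodium, 540/590nm, in HEK293 cells exposed overnight to 23 nL compound per well.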

Where “and” joins values, the source holds several entries; their conditions need not be identical. Identical values can stand only once. Inconclusive results are not listed. Calls of active or inactive are those of the source. Unless noted, calls come from the whole dose curve; as a rule, active = well fitted curve in the direction sought with a large enough effect in the repeat runs; inconclusive = weak or mixed curves; inactive = no such curve, though single readings can be large; an effect the other way counts as inactive or inconclusive.

`CC(CNC(=O)c1cccnc1)NC(=O)c1cccnc1` (stereo not given): the Potency entry in [1], in [2], in assay [3], in [4], in assay [5] and in assay [6] was “inactive” throughout. In addition, the Potency result in [8] and in assay [9] was “inactive” throughout. Further, the result in assay [7] and in assay [10] was inactive.

Consider `O=C(O)c1cc(O)c2c(c1)[C@H]([C@H]1c3cc(C(=O)O)cc(O)c3C(=O)c3c(O[C@@H]4O[C@H](CO)[C@@H](O)[C@H](O)[C@H]4O)cccc31)c1cccc(O[C@@H]3O[C@H](CO)[C@@H](O)[C@H](O)[C@H]3O)c1C2=O`, for which the Potency result in [1], in assay [2], in [3], in assay [4], in assay [5] and in assay [6] was “inactive” throughout. Besides, the Potency result in assay [8] and in assay [9] was “inactive” throughout. Besides, the compound was called inactive in assay [7] and in assay [10].

For the compound `CCCOC(=O)c1ccccc1O`, the Potency entry in assay [1], in assay [2], in assay [3], in assay [4], in assay [5] and in assay [6] was “inactive” throughout. The Potency entry in [8] and in assay [9] was “inactive” in each case. The outcome in assay [7] and in [10] was inactive.

As for `CCN(CC)CCOC[C@H]1O[C@@H](O)[C@H](OCCN(CC)CC)[C@@H](O)[C@@H]1O`, the Potency result in [1], in assay [2], in assay [3], in assay [4], in assay [5] and in [6] was “inactive” in each case. In addition, the Potency entry in [8] and in assay [9] was “inactive” throughout. Moreover, the result in assay [7] and in [10] was inactive.

`CCN1CCCC1CNC(=O)c1cc(S(=O)(=O)CC)ccc1OC` (stereo not given): the Potency entry in assay [1], in [2], in assay [3], in assay [4], in assay [5] and in [6] was “inactive” in each case. Besides, the Potency entry in assay [8] and in [9] was “inactive” throughout. Besides, the compound was classed as inactive in [7] and in [10].

In the case of `CC[C@H]1OC(=O)C[C@@H](O)[C@H](C)[C@@H](O[C@@H]2O[C@H](C)[C@@H](O)[C@H](N(C)C)[C@H]2O)[C@@H](CCN2C[C@H](C)C[C@H](C)C2)C[C@@H](C)C(=O)/C=C/C(C)=C/[C@@H]1CO[C@@H]1O[C@H](C)[C@@H](O)[C@@H](OC)[C@H]1OC`, the Potency entry in assay [1], in assay [2], in assay [3], in [4], in assay [5] and in assay [6] was “inactive” throughout. Besides, the Potency result in [8] and in [9] was “inactive” each time. Also, the compound was called inactive in assay [7] and in assay [10].

With `CC(=O)OCC1=C(C(=O)O)N2C(=O)[C@@H](NC(=O)Cc3ccccc3)[C@H]2SC1`, the Potency entry in assay [1], in assay [2], in assay [3], in assay [4], in assay [5] and in assay [6] was “inactive” in each case. Besides, the Potency result in [8] and in assay [9] was “inactive” throughout. For the same compound, the compound was called inactive in assay [7] and in assay [10].

Take `c1ccc(-n2cnnn2)cc1`: the Potency result in assay [1], in [2], in [3], in assay [4], in [5] and in [6] was “inactive” each time. The Potency result in assay [8] and in [9] was “inactive” in each case. Further, the compound was classed as inactive in assay [7] and in assay [10].

With `FC(F)(F)C(F)(F)C(F)(F)C(F)(F)C(F)(F)F`, the Potency result in assay [1], in assay [2], in [3], in assay [4], in assay [5] and in [6] was “inactive” in each case. The Potency result in [8] and in assay [9] was “inactive” in each case. Moreover, the outcome in assay [7] and in assay [10] was inactive.

With `Cc1cc(CC(C)CC(C)(C)C)n(O)c(=O)c1` (stereo not given) (tested in a mixture with another compound), the Potency in assay [1] is 9.44 µM (active); in [2], 13.3 µM (active); in assay [3], 29.8 µM (active); in [6] it was 3.35 µM (active). For the same compound, the Potency result in assay [4], in assay [5], in [8] and in [9] was “inactive” throughout. For the same compound, the result in assay [7] and in [10] was inactive.

On to `Cc1c(N)nc([C@H](CC(N)=O)NC[C@H](N)C(N)=O)nc1C(=O)N[C@H](C(=O)N[C@H](C)[C@@H](O)[C@H](C)C(=O)N[C@H](C(=O)NCCc1nc(-c2nc(C(=O)NCCCCN=C(N)N)cs2)cs1)[C@@H](C)O)[C@@H](O[C@@H]1O[C@@H](CO)[C@@H](O)[C@H](O)[C@@H]1O[C@H]1O[C@H](CO)[C@@H](O)[C@H](OC(N)=O)[C@@H]1O)c1cnc[nH]1`, for which the Potency in assay [1] is 841 nM (active) and 66.8 nM (active). In addition, the Potency entry in assay [2], in [3], in assay [4], in [5], in assay [6] and in assay [8] was “inactive” each time. The Potency result in [9] was “inactive”. Also, the call in assay [7] and in assay [10] was inactive.

On to `CCOc1cc(CC(=O)N[C@@H](CC(C)C)c2ccccc2N2CCCCC2)ccc1C(=O)O`, for which the Potency result in [1], in [2], in assay [3], in [4], in assay [5] and in assay [6] was “inactive” throughout. The Potency result in assay [8] and in assay [9] was “inactive” in each case. Further, the outcome in assay [7] and in assay [10] was inactive.

Regarding `O=C(O)CCCC/C=C(\c1ccccc1)c1cccnc1`, the Potency result in [1], in assay [2], in assay [3], in assay [4], in [5] and in [6] was “inactive” throughout. Further, the Potency result in assay [8] and in assay [9] was “inactive” each time. Also, the outcome in assay [7] and in assay [10] was inactive.

As to `C=N[C@@H](C(=O)N[C@@H]1C(=O)N2[C@@H]1SC(C)(C)[C@@H]2C(=O)O)c1ccccc1`, the Potency result in assay [1], in assay [2], in [3], in assay [4], in [5] and in [6] was “inactive” in each case. The Potency entry in [8] and in assay [9] was “inactive” in each case. Also, the compound was called inactive in [7] and in assay [10].

For the compound `CC1=C(/C=C/C(C)=C/C=C/C(C)=C/C=C/C=C(C)/C=C/C=C(C)/C=C/C2=C(C)CCCC2(C)C)C(C)(C)CCC1`, the Potency entry in [1], in assay [2], in assay [3], in assay [4], in assay [5] and in assay [6] was “inactive” throughout. The Potency entry in assay [8] and in assay [9] was “inactive” in each case. The compound was called inactive in [7] and in [10].

On to `CO/N=C(\C(=O)N[C@@H]1C(=O)N2C(C(=O)[O-])=C(C[n+]3cccc4c3CCC4)CS[C@H]12)c1csc(N)n1`, for which the Potency result in [1], in assay [2], in [3], in [4], in assay [5] and in [6] was “inactive” each time. Besides, the Potency result in assay [8] and in assay [9] was “inactive” in each case. The compound was classed as inactive in [7] and in assay [10].

Take `CC(C)(COP(=O)(O)OP(=O)(O)OC[C@H]1O[C@@H](n2cnc3c(N)ncnc32)[C@H](O)[C@@H]1OP(=O)(O)O)C(O)C(=O)NCCC(=O)NCCS` (stereo not given in full): the Potency result in [1], in assay [2], in [3], in [4], in assay [5] and in [6] was “inactive” in each case. The Potency entry in assay [8] and in [9] was “inactive” in each case. In addition, the result in assay [7] and in [10] was inactive.

For the origin of these results see PubChem BioAssay (Tox21).
